From PubChem BioAssay
HCV inhibitor – inhibitors of hepatitis C virus infection; Huh7.5.1 HCVcc-Cre infection, luciferase reporter, 44 h; Potency, µM (top dose mostly 41.8 µM), inactives show at the top dose activity change, negative = inhibition, usual class: inhibitors; 340,000 compounds, 3.4% hits; AID 651820; active = well fitted inhibition curve with a large enough effect; inconclusive = small, poorly fitted or top-dose-only effect, or another doubt; inactive = no such curve, though single readings can be large or run the other way; note: potency is the fitted concentration of half-maximal effect
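Infectious HCV cell culture screen: compound-treated cells (1,000/well, pre-plated 4 h) are infected with HCVcc-Cre at roughly 0.5 moi and grown 44 h. Infection is quantified by luciferase signal after 15 min substrate incubation at room temperature.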
HCMV antiviral – inhibitors of human cytomegalovirus | HFF cells, HCMV-luciferase reporter, 72 h; active compounds read low | activity change, negative = inhibition, % at 57.5 µM | 410,000 compounds, 4.5% hits; in the data active = activity change below about -60%; inconclusive = no clear call, values can overlap the other calls; inactive = above about -39%
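Compounds were evaluated in HFFs infected with an HCMV luciferase reporter virus (MOI 1 PFU/cell). Luciferase in lysates collected 72 h post infection served as the replication measure.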
Vaccinia Venus – inhibitors of vaccinia virus (Venus reporter); Vaccinia virus Venus reporter expression, fluorescence; Potency, µM (doses to about 36.5 µM), for inactives: top-dose activity change, negative = inhibition, hits mostly inhibitors; 330,000 compounds, 0.46% hits; AID 720580; calls by dose curve; tested in A549 cells; note: potency is the fitted concentration of half-maximal effect; nearly all actives have a fitted effect of over 30% in size
LASV entry inh – blocks Lassa virus binding to or entry into cells | Lassa virus pseudotype entry inhibition, cell reporter | 300,000 compounds, 1.2% hits | AID 540256 | Potency, µM (titrated, usually from 37.9 µM), for the others: at the highest dose activity change, negative = inhibition, actives largely listed as inhibitors; calls by dose curve; tested in HEK293 cells; note: potency is the fitted concentration of half-maximal effect; nearly all actives have a fitted effect of over 50% in size
VACV mCherry inh – vaccinia inhibition (mCherry reporter); Vaccinia virus mCherry reporter infection, fluorescence; Potency, µM (doses to about 36.5 µM), for inactives: at the top dose activity change, negative = inhibition, usual class: inhibitors; 310,000 compounds, 0.63% hits; AID 720579; calls by dose curve; tested in A549 cells; note: potency is the fitted concentration of half-maximal effect; nearly all actives have a fitted effect of over 35% in size
MARV entry inh – blocks Marburg virus binding to or entry into cells; Marburg virus pseudotyped entry inhibition, cell reporter; Potency, µM (series often up to 37.8 µM), inactives show at the highest dose activity change, negative = inhibition, most hits filed as inhibitors; 300,000 compounds, 1.8% hits; AID 540276; calls by dose curve; tested in HEK293 cells; note: potency is the fitted concentration of half-maximal effect
* marks the source's active call; other numbers are inactive results; [ ] = another dose, or the depositor's remark. Only some compounds are listed: those with a hit (about 7.8% of all), similar ones and a draw of the others. % is set by controls: 0 for no effect and ±100 for the full control effect.

Screening CC(C)c1ccc(Nc2cc3c(cn2)ncn3CC2CC2)cc1 returned HCMV antiviral 5.
O=Cc1s/c(=N\S(=O)(=O)c2ccccc2)n(CCCCl)c1Cl was read as HCV inhibitor 4.5µM*, HCMV antiviral -108*, Vaccinia Venus inconclusive, LASV entry inh inconclusive, VACV mCherry inh inconclusive and MARV entry inh inconclusive.
Screening CCN(CCCc1ccccc1)CCCc1ccccc1 returned HCV inhibitor -12%[8.37 µM], HCMV antiviral -18, Vaccinia Venus -17%, LASV entry inh inconclusive, VACV mCherry inh -6% and MARV entry inh 5.8µM*.
Screening CCC[N+](C)(C)c1ccc(/C=C/c2ccnc3ccccc23)cc1 returned Vaccinia Venus inactive and VACV mCherry inh inactive.
`O=S1(=O)CCN(Cc2ccncc2)CC1` gave HCMV antiviral -28, Vaccinia Venus -6% and VACV mCherry inh inactive.
For CCN(CC)C(c1ccc(C)cc1)c1nnnn1C1CCCCC1 (stereo unspecified) the results were HCV inhibitor 35µM*, HCMV antiviral -34, LASV entry inh 24% and MARV entry inh -18%.
CC(C)Oc1ccc(CNC(=O)c2ccc(NC(=O)c3nsc4ccccc34)cc2)cc1 was read as HCMV antiviral 68, Vaccinia Venus -8%, LASV entry inh inconclusive and VACV mCherry inh 8%.
`O=C(NNC(=S)NC(=O)c1ccccc1Cl)c1cccc([N+](=O)[O-])c1` gave HCV inhibitor inconclusive, HCMV antiviral -15, Vaccinia Venus -11%, LASV entry inh -2%, VACV mCherry inh inactive and MARV entry inh 9%.
For O=C(CCCn1c(=S)[nH]c2cc3c(cc2c1=O)OCO3)NCCc1ccc(Cl)cc1 the results were HCMV antiviral -74*, Vaccinia Venus inconclusive and VACV mCherry inh -24%.
Screening Cc1ccc(/C=N/n2c(COc3ccccc3)n[nH]c2=S)cc1 returned HCV inhibitor inconclusive and HCMV antiviral -36.
`C=CCNC(=O)CN1C(=O)NC(C)(c2ccc(OC)cc2)C1=O` (stereo unspecified) gave HCV inhibitor 12%, HCMV antiviral -99*, Vaccinia Venus -3%, LASV entry inh 23%, VACV mCherry inh 32% and MARV entry inh 4%[46.1 µM].
For O=S1(=O)CCO[C@H]2CCCC[C@@H]2N1Cc1cccc(F)c1 the results were Vaccinia Venus -16% and VACV mCherry inh -24%.
Cc1noc(C)c1C(=O)Nc1nnc(CC(C)C)s1 was read as HCV inhibitor -28%, HCMV antiviral 0, Vaccinia Venus 14%, LASV entry inh 23%, VACV mCherry inh inactive and MARV entry inh 4%[46.1 µM].
`CCc1cc2c(NCC(=O)O)ncnc2s1` gave HCV inhibitor 3%, HCMV antiviral -8, Vaccinia Venus -9%, LASV entry inh 2% and MARV entry inh 16%.
Screening CCC(C)c1ccc(S(=O)(=O)N2CCN(C(C)C(=O)NC3CCCC3)CC2)cc1 (stereo unspecified) returned HCV inhibitor inconclusive, HCMV antiviral inconclusive, Vaccinia Venus -21%, LASV entry inh 2.8µM*, VACV mCherry inh -12% and MARV entry inh -21%.
`COc1cc(CN(C)CC2CCCN(CCc3ccc(F)cc3)C2)c(Cl)cc1O` (stereo unspecified) gave HCV inhibitor inconclusive and HCMV antiviral 17.
Screening CCOC(=O)Cc1nnc(NC(=O)CSc2ccc(C)cc2)s1 returned HCV inhibitor 3%, HCMV antiviral 25, LASV entry inh inconclusive and MARV entry inh 17%.
`CN1CCc2c(sc3c2C(=O)NC(c2ccccn2)N3)C1` (stereo unspecified) gave HCV inhibitor 19%, HCMV antiviral 46, LASV entry inh 4% and MARV entry inh 19%.
Screening CCn1c2ccccc2c2cc(NC(=O)COc3ccc(OC)cc3)ccc21 returned HCV inhibitor inconclusive, HCMV antiviral -27, LASV entry inh -12% and MARV entry inh inconclusive.
`COc1ccc(CCNC(=O)c2cc(S(=O)(=O)N3CCC4(CC3)OCCO4)ccc2F)cc1OC` gave HCV inhibitor 11µM*, HCMV antiviral -29, Vaccinia Venus -5%, LASV entry inh inconclusive, VACV mCherry inh inactive and MARV entry inh inconclusive.
Screening CC(C)Oc1cccc(C(=O)C2CCCN(Cc3ccc(Oc4ncccn4)cc3)C2)c1 (stereo unspecified) returned HCV inhibitor inconclusive, HCMV antiviral inconclusive, Vaccinia Venus -4%, LASV entry inh -25%, VACV mCherry inh -17% and MARV entry inh inconclusive.
CC1CCC(NC(=O)C2CCN(c3nc4ccccc4s3)CC2)CC1 (stereo unspecified) was read as HCV inhibitor 10µM*, HCMV antiviral 11, Vaccinia Venus -6%, LASV entry inh inconclusive, VACV mCherry inh -17% and MARV entry inh -16%[46.1 µM].
Screening CCN1CCCC1CNCc1cc2c(OC)c(OC)c(OC)cc2nc1N(C)C (stereo unspecified) returned Vaccinia Venus 11% and VACV mCherry inh -8%.
O=C(C[n+]1ccc(C(=O)NCc2ccccc2)cc1)c1ccc2c(c1)OCCO2 was read as HCV inhibitor 8%, HCMV antiviral -10, Vaccinia Venus -1%, LASV entry inh 8%, VACV mCherry inh -13% and MARV entry inh 10%.
For COc1ccccc1NC(=O)N1CC(=O)N2[C@H](C1)[C@@H](c1ccc(Br)cc1)[C@@H]2CO the results were HCMV antiviral 7.
`O=C1CCc2cc(S(=O)(=O)N3CCC(C(=O)NCCC4=CCCCC4)CC3)ccc2N1` gave HCV inhibitor -8%, HCMV antiviral -99*, Vaccinia Venus -9% and VACV mCherry inh -13%.
CCCSc1nsc(SCCC)c1C#N was read as HCV inhibitor 20%, HCMV antiviral 4, Vaccinia Venus -7%, LASV entry inh 19% and MARV entry inh inconclusive.
Cc1ccc(CSCCNC(=O)C2CCN(S(=O)(=O)Cc3ccccc3)CC2)cc1 was read as HCMV antiviral 3, Vaccinia Venus -4%, LASV entry inh inconclusive, VACV mCherry inh -3% and MARV entry inh inconclusive.
CC(C)Cc1ccc(C(C)CC2=CCC(CN(C)C)C2=O)cc1 (stereo unspecified) was read as HCV inhibitor inconclusive, HCMV antiviral -4, Vaccinia Venus -23%, LASV entry inh inconclusive, VACV mCherry inh inconclusive and MARV entry inh inconclusive.
For Clc1cccc(OCCOCCN2CCNCC2)c1Cl the results were HCV inhibitor inconclusive, HCMV antiviral 16, Vaccinia Venus -18%, LASV entry inh 3%, VACV mCherry inh inconclusive and MARV entry inh 13µM*.
CC(NS(=O)(=O)c1ccc(Br)cc1)C(=O)NCc1ccco1 (stereo unspecified) was read as HCV inhibitor inconclusive, HCMV antiviral -73*, Vaccinia Venus -19%, LASV entry inh 0%, VACV mCherry inh inactive and MARV entry inh 1%.
